High-throughput results deposited in PubChem BioAssay by The Scripps Research Institute Molecular Screening Center.
Hits are enriched below; roughly 3.5% of the tested compounds scored in any of these assays.
GPR151 ag: human GPR151 activation; 1% of 650,000 active; activation, % at 11.2 µM; Q8TDV0; PathHunter beta-arrestin GPR151 cells, luminescence; in the data active means activation above about 4.9%;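 further: 0% = median of compound wells and 100% = cells with positive control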
FBW7 activator: activators of human E3 ligase FBW7; Q969H0; AlphaScreen FBW7–phospho-cyclin E peptide binding, activator screen; normalized activity (activation), % at 26.1 µM; 0.13% of 650,000 active; AID 1259310; in the data active means normalized activity above about 1.9%;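 further: purified mutant Fbw7 with reduced substrate affinity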
TEAD-YAP inh: TEAD-YAP interaction inhibition; HEK-TIYL cells, TEAD-Gal4/YAP UAS-luciferase luminescence; inhibition, % at 9.12 µM; 1.4% of 640,000 active; AID 1259422; in the data active means inhibition above about 32%;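 further: 0% = median of test compound wells and 100% = reference inhibitor wells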
MITF inh: blocks human microphthalmia-associated transcription factor; AlphaScreen MITF homodimerization, bead proximity signal; inhibition, % at 2.6 µM; 0.91% of 650,000 active; in the data active means inhibition above about 50%;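 further: 0% = vehicle wells with protein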
Target sequence (O75030 whole entry, looked up): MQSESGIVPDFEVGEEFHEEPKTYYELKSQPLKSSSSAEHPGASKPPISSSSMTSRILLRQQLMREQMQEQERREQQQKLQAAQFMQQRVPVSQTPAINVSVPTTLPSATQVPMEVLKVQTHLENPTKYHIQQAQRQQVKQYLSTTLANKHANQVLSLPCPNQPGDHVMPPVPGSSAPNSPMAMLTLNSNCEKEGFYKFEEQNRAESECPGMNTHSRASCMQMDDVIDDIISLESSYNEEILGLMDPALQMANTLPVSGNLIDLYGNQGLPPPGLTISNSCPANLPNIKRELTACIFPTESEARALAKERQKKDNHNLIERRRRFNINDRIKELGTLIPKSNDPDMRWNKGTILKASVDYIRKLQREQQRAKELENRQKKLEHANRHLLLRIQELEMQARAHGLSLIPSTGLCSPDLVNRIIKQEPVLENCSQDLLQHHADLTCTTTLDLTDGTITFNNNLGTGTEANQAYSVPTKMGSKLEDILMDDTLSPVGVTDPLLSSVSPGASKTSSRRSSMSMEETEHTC
Numbers without * were called inactive; . = no result given; ! = not active in a repeat.

SMILES	GPR151 ag	FBW7 activator	TEAD-YAP inh	MITF inh
COc1ccc(SCC(=O)Nc2c3c(nn2C)CCC3)cc1	1	0	38*	10
CCC(O)CNC(=O)c1ccc(OC)c(OC2CCN(C(C)C)CC2)c1 (configuration not stated)	-1	0	8	15
N#C/C(C(N)=O)=c1/s/c(=C\c2cccs2)c(=O)n1-c1ccc(F)cc1	0	0	-1	2
CCOC(=O)C1=C(C)NC2=C(C(=O)C(C(=O)OC)C(C)C2)C1c1ccc(OC)cc1 (configuration not stated)	0	2.3*	-17	18
COc1ccc(CN2CCN(C(=O)c3ccccc3OC)CC2)cc1OCc1ccccc1	-2	0	2	41
NS(=O)(=O)c1cccc(NS(=O)(=O)c2cccc([N+](=O)[O-])c2)c1	1	4.6*	-9	-3
CCN(Cc1ccccc1)S(=O)(=O)c1cc(C(=O)Nc2ccc(Cl)c(Cl)c2)ccc1F	1	0	55*	12
Cc1ccc2sc(-c3ccc(NC(=O)/C=C/C(=O)O)cc3)nc2c1	-4	1	92*	10
Cn1nc([N+](=O)[O-])c2c(-c3nc4ccccc4s3)c(N)n(Cc3ccccc3)c2c1=O	1	0	-3	12
CN(C)CCOc1cc(-c2cn[nH]c2)cc2sc(C3COc4ccccc4C3)nc12 (configuration not stated)	-1	0	4	24
Cc1cc(NC(=O)CSc2nc3ccccc3c3nc(CCc4c[nH]c5ccccc45)nn23)n[nH]1	1	0	61*	-10
N#CC(C#N)=NNc1ccc2c(c1)OCO2	-1	0	39*	-2
N#Cc1c(NC(=O)c2cccc(S(=O)(=O)N3CCOCC3)c2)sc2c1CCCC2	-1	0	-14	-2
O=Cc1c(NC(=O)Cc2ccccc2)sc2c1CCCC2	-1	2.0*	-12	-18
CCSc1nc2sccn2c(=O)c1C(=O)Nc1ccc(OC)c(OC)c1	0	0	-17	0
CC/C=C\C/C=C\C/C=C\CCCCCCCC(=O)OCC	-2	.	.	-9
COC(=O)c1ccc2c(=O)n(CC3CCCO3)c(SCC(=O)Nc3ccc(C)c(Cl)c3)nc2c1 (configuration not stated)	0	3.5*	-7	-4
COc1ccc2ccccc2c1/C=C1/SC(=S)NC1=O	-1	0	2	1
COc1cccc(/C=N/NC(=S)Nc2cccnc2)c1	2	0	-23	0
COc1ccccc1CNc1ccccc1F	-1	2.2*	9	-8
Cc1cc(NC(=O)CSc2nc3ccccc3c3nc(CCN4CCCCC4)nn23)n[nH]1	-1	1	58*	15
COc1ccccc1NC(=O)CN1CCC(Nc2nc(C)c(C)c(=O)[nH]2)CC1	1	0	5	-8
Cc1ccc(-c2noc(CCC(=O)NC3CCCC3)n2)cc1	-2	1	-1	31
O=C(N1CCOCC1)N1CCN(S(=O)(=O)N2CCCC2)CC1	1	0	0	-8
CC(Cc1cnccn1)NC(=O)CCc1nnc(CCC2CCCCC2)o1 (configuration not stated)	2	0	4	2
SMILES	GPR151 ag	FBW7 activator	TEAD-YAP inh	MITF inh
O=C(Nc1ccc(Cl)cc1)c1cc(Cl)ccc1[N+](=O)[O-]	-1	0	7	-6
C/C(CC(=O)Nc1ccc(Br)cc1)=N\NC(=O)c1ccco1	1	0	-52	16
Cc1cccc(N=c2oc3ccccc3cc2-c2nc3ccccc3[nH]2)c1	-11	0	47*	-8
COc1ccc(CC(=O)Nc2ccccc2C(F)(F)F)cc1	-1	0	-1	15
CCOC(=O)CCCCC(=O)c1[nH]c(=O)[nH]c1Cn1ccnc1	1	0	-14	36
Cc1ccc(C(=O)C[n+]2cc(-c3ccc(C)cc3)n3c2CCCCC3)cc1	-1	0	86*	10
COC(=O)c1ccc(CC2(C)C(=O)Nc3ccc(-c4cccnc4)cc32)o1 (configuration not stated)	0	1	13	18
Nc1ccc2oc(-c3ccc(Cl)c(Cl)c3)nc2c1	-4	0	-3	-8
O=C(CNc1ccc(I)cc1)N/N=C/c1ccc(O)cc1O	-1	0	56*	10
O=[N+]([O-])c1ccccc1CN1CCCCCCC1	-1	0	-2	24
COC(=O)C1=C(N)Oc2cc(C)n(CC3CCCO3)c(=O)c2C1c1ccc(Cl)cc1 (configuration not stated)	-1	2.3*	1	-21
CSc1ccc(NC(=O)Nc2cccn(Cc3ccc(C)cc3)c2=O)cc1	0	0	33*	-4
CC1CCC(C(C)C)C(OC(=O)Cn2c(-c3ccc(F)cc3)[n+](C)c3ccccc32)C1 (configuration not stated)	1	0	40*	6
CCCCC(C(=O)O)N1C(=O)/C(=C\c2ccco2)SC1=S (configuration not stated)	0	0	-2	28
C[C@]12C=CC(=O)C=C1CCC1C2[C@@H](O)C[C@@]2(C)C1CC[C@]2(O)C(=O)COC(=O)CCC(=O)O (some centres not stated)	1	8.0*	-7	2
NC(=O)c1ccccc1Nc1cc(NC(=O)Cc2ccc3c(c2)OCO3)ncc1F	2	0	21	0
CC(C)(C)c1ccc(-c2nc(-c3nonc3N)no2)cc1	0	0	51*	-2
CO[C@H]1[C@@H]([C@@]2(C)O[C@@H]2CC=C(C)C)[C@]2(CC[C@H]1OC(=O)/C=C/C=C/C=C/C=C/C(=O)O)CO2	1	0	46*	-6
Cc1ccc(C(=O)Nc2sc3c(c2C(=O)O)CCCCC3)cc1	-3	0	83*	-3
COc1cc(C2C(C#N)=C(N)N(c3ccc(C)cc3)C3=C2C(=O)CC(C)(C)C3)cc(OC)c1OC (configuration not stated)	0	0	54*	-3
COc1ccc(Cl)cc1-n1c(SCc2cc(=O)n3ccccc3n2)nc2[nH]ncc2c1=O	-1	0	60*	5
Cc1ccc(/C(O)=C2\C(=O)C(=O)N(c3ccccn3)C2c2ccc(C(C)(C)C)cc2)cc1 (configuration not stated)	-1	0	44*	-9
CC1=C(C(=O)Nc2ccccn2)C(c2ccsc2)C2=C(CC(C)(C)CC2=O)N1 (configuration not stated)	2	0	7	2
COCCn1c(Cc2ccccc2)nnc1SCC(=O)NC(C)(C)C	0	0	59*	-13
